Assay outcomes deposited in PubChem BioAssay by several laboratories.
GDH-TPI counter-1: GDH-TPI coupling enzyme inhibitors, primary screen, artefact control for M. tuberculosis FBA inhibitor project, biochemical, absorbance, full deck | GDH-TPI coupled enzyme counterscreen, NADH absorbance | 1.2% of 360,000 active | inhibition, % at 4.8 µM; in the data active = inhibition above about 30%
Mtb betalactam: beta-lactam sensitization of Mtb H37Rv, H37Rv. inhibition, % at 25 µM. M. tuberculosis H37Rv growth with meropenem, percent inhibition. 0.27% of 330,000 active;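 note: growth measured after seven days incubation then overnight dye step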
UGM FP inh: M. tuberculosis UGM enzyme inhibitors, primary screen, biochemical, fluorescence polarization, single point | UDP-galactopyranose mutase (Mycobacterium tuberculosis (strain ATCC 25618 / H37Rv)), … | purified UGM, fluorescence polarization probe displacement | inhibition, % at 10 µM | 0.06% of 320,000 active | AID 504406, 2011; in the data active = inhibition above about 10%, passing the limit was not always enough; inconclusive = no clear call, values can overlap the other calls
Rv3671c inh: Rv3671c serine protease inhibitors, primary screen, biochemical, fluorescence polarization, M. tuberculosis H37Rv; P9WHR9; inhibition, % at 5.96 µM; 0.048% of 320,000 active; in the data active = inhibition above about 38%;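 note: extracellular domain of Rv3671c used as enzyme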
Target sequence (P9WHR9 whole entry, looked up, the tested form may be a part): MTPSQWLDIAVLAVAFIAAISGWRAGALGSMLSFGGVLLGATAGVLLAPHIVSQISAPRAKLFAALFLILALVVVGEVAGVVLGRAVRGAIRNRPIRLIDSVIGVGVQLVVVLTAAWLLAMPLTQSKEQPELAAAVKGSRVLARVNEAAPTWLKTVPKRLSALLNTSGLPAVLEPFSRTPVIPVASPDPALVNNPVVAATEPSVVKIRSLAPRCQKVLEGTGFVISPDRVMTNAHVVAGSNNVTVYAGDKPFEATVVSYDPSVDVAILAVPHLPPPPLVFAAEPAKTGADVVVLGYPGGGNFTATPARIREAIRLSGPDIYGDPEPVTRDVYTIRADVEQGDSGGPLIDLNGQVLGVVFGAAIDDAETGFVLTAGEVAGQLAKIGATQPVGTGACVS
Mtb FBA inh: Mtb FBA enzyme inhibitors, primary screen, biochemical, fluorescence, strain H37Rv; purified M. tuberculosis FBA, fluorescence read-out; 2.3% of 360,000 active; inhibition, % at 1 µM; AID 588726, 2011; in the data active = inhibition above about 27%
RecA splice inh: Mtb RecA intein splicing inhibitors, primary screen, biochemical, fluorescence, HTS. cell-free RecA intein splicing. inhibition, % (test concentration not listed). 0.75% of 290,000 active. AID 2221, 2009; in the data active = inhibition above about 30%; inconclusive = no clear call, values can overlap the other calls
Mtb FBA inh conf: M. tuberculosis aldolase blockers, biochemical, fluorescence, strain H37Rv, confirmation. 78% of 5,600 active. shares compounds with Mtb FBA inh. inhibition, % at 1 µM. purified M. tuberculosis FBA, fluorescence read-out; in the data active = inhibition above about 27%
GDH-TPI counter-2: GDH-TPI coupling enzyme inhibitors, artefact control for M. tuberculosis FBA inhibitor project, biochemical, fluorescence, high throughput; shares compounds with Mtb FBA inh; GDH-TPI coupled enzyme counterscreen; inhibition, % at 1 µM; 81% of 5,600 active; in the data active = inhibition above about 10%
GDH-TPI dose: GDH-TPI coupling enzyme inhibitors, dose response, artefact control for M. tuberculosis FBA inhibitor project, biochemical, fluorescence, IC50. IC50, µM. 79% of 170 active. shares compounds with Mtb FBA inh. GDH-TPI coupled enzyme assay, artifact counterscreen
Numbers stand for hits; i = inactive; ? = inconclusive; nt = no result shown; + = active, no number; ! = not confirmed by another sample. The list is not random: actives were taken first. Their share in the collection is about 4%. Unless noted, the rule behind the calls is not given here.

SMILES	GDH-TPI counter-1	Mtb betalactam	UGM FP inh	Rv3671c inh	Mtb FBA inh	RecA splice inh	Mtb FBA inh conf	GDH-TPI counter-2	others
N=c1oc2cc(O)ccc2cc1C(=O)Nc1ccc(Br)cc1	i	i	i	i	73	i	i	15
COC[C@@H]1CCCN1[C@@H]1CS(=O)(=O)N[C@H]1COCc1ccccc1	nt	nt	nt	nt	i	nt	nt	nt
CCN(CC)c1ccc2c(C)c(CN3CCOCC3)c(=O)oc2c1	i	i	i	i	88	i	i	i
CN(C)/C=C/C(=O)c1ccc([N+](=O)[O-])c(CS(=O)(=O)c2ccc(Cl)cc2)c1	i	i	i	i	i	i	nt	nt
Cc1nc2nc(Cc3ccccc3)nn2c(C)c1Cl	i	i	i	i	i	i	nt	nt
CC(Cl)C(=O)NC(=O)NC12CC3CC(CC(C3)C1)C2 (stereo not given)	i	i	i	i	i	i	nt	nt
O=c1c2[nH]c3ccccc3c2ncn1CCN1CCCCC1	i	i	i	i	i	i	nt	nt
CNc1c2cccc(C)c2nc2c(C(=O)NCCN(C)C)cccc12	i	nt	nt	nt	i	nt	nt	nt
CC(C)OC(=O)c1cc2c(ccn2-c2ccc(F)cc2)n1CC(=O)N1CCN(C(=O)c2ccco2)CC1	i	i	i	i	36	i	+	+
COc1ccc(CNC(=O)C2CCCN(S(=O)(=O)c3ccc(-n4cnnn4)cc3)C2)cc1 (stereo not given)	i	i	i	i	i	nt	nt	nt
CCOc1ccccc1-c1cc(C(=O)N/N=C/c2ccc3c(c2)OCO3)c2ccccc2n1	i	nt	nt	nt	66	nt	+	+
Cc1ccc(-c2cc3nc(-c4ccccc4)cc(N)n3n2)cc1	i	i	i	i	29.4	i	i	i
CC(=O)COc1ccc2c(-c3cccc([N+](=O)[O-])c3)cc(=O)oc2c1	i	i	i	i	36	i	108	74
Cc1cc2c(cc1C)C(=O)C(Br)=C(N)C2=O	i	nt	nt	nt	i	nt	nt	nt
O=C(CN1CCCC1)Nc1c2c(nc3ccccc13)N(Cc1ccccc1)CC2	i	i	i	i	31	i	46	34
CCOC(=O)N1CCN(C(=O)COc2ccc3c(c2)C(=O)CC(C)(C)O3)CC1	i	i	i	i	41.0	i	133.8	114.0
CCN(CC)C(=O)Cc1c(O)c2ccccc2[nH]c1=O	i	i	i	i	29	i	98	70
CC(C)n1cnc2c(Nc3cccc(Cl)c3)nc(NCCCO)nc21	i	i	i	i	34	i	130	98
COc1cccc(-c2cnc3cccnn23)c1	i	nt	nt	nt	53	nt	97	69
Cc1c2n(c3ccccc13)CCC2=O	i	i	i	i	28	i	77	68
O=C1CCC(=O)N1c1nc2nc(-c3ccccc3)cc(-c3ccccc3)n2n1	i	i	i	i	66	i	89	62
COc1ccc(-c2cc(C(=O)OCc3ccccn3)c3ccccc3n2)cc1	i	i	i	i	43.5	i	107.3	86.0
COc1ccc2[nH]c(=O)c(-c3nnn(-c4ccc(F)cc4)n3)cc2c1	i	i	i	i	i	i	nt	nt
Cc1cc2c(c(=O)n1Cc1cccnc1)C(c1ccccc1)C(C#N)=C(N)O2 (stereo not given)	i	i	i	i	i	i	nt	nt
N#C/C(=C\c1cccs1)C(=O)NCc1ccco1	i	i	i	i	i	i	nt	nt
SMILES	GDH-TPI counter-1	Mtb betalactam	UGM FP inh	Rv3671c inh	Mtb FBA inh	RecA splice inh	Mtb FBA inh conf	GDH-TPI counter-2	others
O=C(O)c1cc(-c2cc(C(=O)O)c3ccccc3n2)nc2ccccc12	nt	i	i	i	nt	i	nt	nt
COc1ccc(S(=O)(=O)NCc2ccc(C(=O)NCCCN3CC(C)CC(C)C3)cc2)cc1 (stereo not given)	i	i	i	i	i	i	nt	nt
Cc1ccc(S(=O)(=O)N2CCC(C(=O)NNC(=O)c3ccccc3O)CC2)cc1C	i	i	i	i	30	i	+	+
CCCCC(=O)Nc1ccc(C(=O)NNC(=O)c2ccco2)cc1	i	i	i	i	i	nt	nt	nt
O=C(O)CSc1cccc2cccnc12	i	i	i	i	27!	i	i	10
CCOc1ccc2oc(C(=O)OCC(=O)NC3CC3)c(C)c2c1	i	i	i	i	40	i	62	47
Nc1nc(NCc2ccccc2)nc(NCc2ccccc2)c1[N+](=O)[O-]	i	i	i	i	i	i	nt	nt
Cc1ccc(C(=O)CCC(=O)Nc2ccccc2F)cc1	i	i	i	nt	i	i	nt	nt
Cc1ccc(NC(=O)COC(=O)C2CCN(c3ccc(C(F)(F)F)cn3)CC2)cc1	i	i	i	i	i	nt	nt	nt
Cc1ccc(N=C2NC(=O)CS2)c(C)c1	i	i	i	i	i	nt	nt	nt
CCc1cc(C(=O)c2ccc(OC)cc2)c(NC(=O)CCC(=O)O)s1	i	i	i	i	i	i	nt	nt
CNc1ccc(Cl)cc1S(=O)(=O)c1ccccc1[N+](=O)[O-]	nt	nt	nt	nt	i	nt	nt	nt
Nc1c(C(=O)NCc2ccco2)c2nc3ccccc3nc2n1CCN1CCCCC1	i	i	i	i	90.7	i	i	i	GDH-TPI dose=1.64
O=C(OCc1ccc(Br)cc1F)c1cc2ccccc2oc1=O	i	i	i	i	67	nt	191	153
COc1ccc2oc(C(=O)OCC(=O)Nc3ccc(N4CCOCC4)cc3)c(C)c2c1	i	i	i	i	i	i	nt	nt
COc1ccc(Cc2c3cc(OC)c(OC)cc3cc[n+]2C)cc1OC	i	i	i	i	i	i	nt	nt
CC1=C(C(=O)N2CCOCC2)CC(CC(=O)NCCCCc2ccccc2)C(=O)N1CCC1=CCCCC1 (stereo not given)	i	nt	nt	nt	i	nt	nt	nt
O=C(O)CCc1nn2c3ccccc3nc2n(CCN2CCCCC2)c1=O	i	i	i	i	35	i	117	88
O=C(/C=C/C=C/c1ccccc1)CC1(O)C(=O)N(CCc2ccccc2)c2ccccc21 (stereo not given)	i	i	i	i	i	i	nt	nt
